Screening data from PubChem BioAssay.
Only some compounds are listed: those with a hit (about 4.3% of all), similar ones and a draw of the others.
FAS-TE inh – FAS thioesterase (human) inhibition. recombinant FAS-TE, OMFH fluorogenic substrate, fluorescence endpoint. P49327. inhibition, % at 15 µM. AID 602261. 0.67% of 360,000 active;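 active = compounds whose normalised, plate-corrected inhibition of enzyme fluorescence in the single-dose primary screen is 50% or more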
rCAG RNA binder – binds r(CAG) RNA repeats; r(CAG) RNA repeat, TO-PRO-1 dye displacement fluorescence; 1.3% of 370,000 active; inhibition, % at 3 µM;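 active = inhibition above the plate cutoff, the mean of all test compounds on that plate plus 3 SD, cut at about 35% in these data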;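 note: higher means more dye released from RNA so lower well fluorescence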
NadD block – NadD (S. aureus) enzyme inhibition. purified NadD enzyme, colorimetric absorbance read-out. inhibition, % at 20 µM. 0.78% of 360,000 active. AID 602399; in the data active = inhibition above about 26%
GRIN3A LBD mod – modulators (binders) of human NR3A ligand-binding domain; NR3A LBD differential scanning fluorimetry, Tm shift; 0% = protein alone, 100% = glycine-bound protein; Tm shift relative to glycine control, % at 25 µM; 2.5% of 340,000 active;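 active = melting temperature shift of at least 10% of the positive control shift, at one fixed dose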
rCAG bind conf – r(CAG) RNA repeat binding, confirmation; 70% of 4,300 active; TO-PRO-1 dye displacement fluorescence; AID 652065; shares compounds with rCAG RNA binder; inhibition, % at 3 µM;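 active = inhibition above a per-plate cutoff, the mean inhibition of sample wells plus 3 SD, cut at about 35% in these data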;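 note: loss of TO-PRO-1 fluorescence as compound displaces dye from 1x1 AA loop RNA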
DNA CAG counter – counter-screen for rCAG RNA binders: DNA CAG dye complex inhibitors. shares compounds with rCAG RNA binder. AID 652068. d(CAG) DNA oligo TO-PRO-1 dye displacement, fluorescence. inhibition, % at 3 µM. 94% of 4,300 active;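 active = inhibition above its plate's cutoff, the mean test-well inhibition plus 3 SD, cut at about 4.8% in these data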;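 note: hits displace the dye from DNA and so lower well fluorescence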
dCAG dye DR – counter-screen for rCAG binders: inhibitors of DNA CAG TO-PRO-1 complex | shares compounds with rCAG RNA binder | DNA CAG/GTC duplex TO-PRO-1 dye displacement fluorescence | IC50, µM | 20% of 250 active | AID 686960; in the data active = IC50 below about 10 µM
Of the large screens only hits and unclear results are named; the others gave an inactive call (follow-up assays come after a bar, where shown).

CCc1nc2nc(C)c(NS(=O)(=O)c3ccc(C4CCCCC4)cc3)c(=O)n2[nH]1	rCAG RNA binder 49.2 | rCAG bind conf 44.4 | DNA CAG counter 14.0
S=c1[nH]nc(-c2ccco2)n1/N=C/c1cccc(Cl)c1Cl	rCAG RNA binder 57 | rCAG bind conf 48 | DNA CAG counter 15
O=C(OCCCN1CCC2(CCC(c3ccccc3)CC2)C1=O)c1ccccc1 (configuration not stated)	none (no result: FAS-TE inh, NadD block, GRIN3A LBD mod)
O=[N+]([O-])c1ccc(N/N=C/c2ccc(O)c(O)c2O)c(S(=O)(=O)N2CCOCC2)c1	rCAG RNA binder 69, NadD block 29, GRIN3A LBD mod 23 | rCAG bind conf 84 | DNA CAG counter 52
COC(=O)[C@]1(Cc2ccccc2)NC=C(C(=O)c2ccc(F)cc2)[C@@H]1c1ccccc1	none (no result: FAS-TE inh, NadD block, GRIN3A LBD mod)
O=C(/C=C/c1ccc(F)cc1)c1cc(Br)ccc1O	none
CCN(c1cccc(C)c1)S(=O)(=O)c1nnc(NC(=O)c2ccco2)s1	rCAG RNA binder 38.8 | rCAG bind conf inactive | DNA CAG counter 6.5
CC1=NN(c2cccc(C(=O)O)c2)C(=O)/C1=C\C=C\c1ccco1	rCAG RNA binder 56 | rCAG bind conf 64 | DNA CAG counter 26
CN(C)c1ccc(O)c2c1CC1CC3[C@@H](N(C)C)C(=O)C(C(N)=O)=C(O)[C@]3(O)C(=O)C1=C2O (some centres not stated)	rCAG RNA binder 63.8 | rCAG bind conf 46.3 | DNA CAG counter 18.5
O=C1Nc2cc(C(=O)NCCCN3CCCC3)ccc2S/C1=C\c1ccccc1	none
CCN(C(=O)COC(=O)COc1ccc2c(c1)CCC2)c1c(N)n(Cc2ccccc2)c(=O)[nH]c1=O	none
Cc1ccc(Cn2cc(COC(=O)N3CCOCC3)nn2)cc1	none (no result: FAS-TE inh, NadD block, GRIN3A LBD mod)
CCOC(=O)c1c(NC(=O)CSc2nnc(-c3ccco3)o2)sc(C(C)=O)c1C	none
COC(=O)c1sc(-c2ccc(C(C)(C)C)cc2)cc1NC(=O)COCC(=O)O	rCAG RNA binder 64 | rCAG bind conf 73 | DNA CAG counter 31 | dCAG dye DR 9.1
O=S1(=O)c2ccc(N3CCSCC3)cc2Oc2ccccc2CN1Cc1cn(Cc2cccc(F)c2)nn1	none (no result: FAS-TE inh, NadD block, GRIN3A LBD mod)
COC(=O)[C@]12C[C@H](CC(=O)NCCC(C)C)C(=O)N(Cc3ccccc3)C1=C[C@H](COCc1ccccc1)O[C@@H]2C	none (no result: FAS-TE inh, NadD block, GRIN3A LBD mod)
C=CCCC(=O)Nc1nc(C)c(-c2csc(Nc3cc(Cl)ccc3OC)n2)s1	none
Cc1ccc(S(=O)(=O)N2CCOCC2)cc1C(=O)Nc1ccc(S(=O)(=O)Nc2nccs2)cc1	rCAG RNA binder 38.6 | rCAG bind conf inactive | DNA CAG counter 11.6
C#CCNC(=O)C[C@H]1C[C@@]2(C(=O)OC)C(=C[C@H](C(C)C)O[C@@H]2C2CC2)N(Cc2cccc3ccccc23)C1=O	none (no result: FAS-TE inh, NadD block, GRIN3A LBD mod)
COc1cc(O)c(C(C)=O)cc1OC	none
Cc1ccc(-c2cccc(C3CC=CC4C3C(=O)N(Cc3ccccc3)C4c3ccc(C(F)(F)F)cc3)c2)cc1 (configuration not stated)	none
COc1ccc(C2=NN(c3ccccc3)C(c3cn(CCC(=O)O)nc3-c3ccccc3)C2)cc1 (configuration not stated)	rCAG RNA binder 39 | rCAG bind conf 46 | DNA CAG counter 12
COC(=O)c1ccc(CN2CCCC(C(=O)Nc3cccc(-n4cccn4)c3)C2)cc1 (configuration not stated)	none
O=C(OCCC12CC3CC(CC(C3)C1)C2)c1ccc(NCc2cc(O)ccc2O)cc1	rCAG RNA binder 36.3, GRIN3A LBD mod 26.8 | rCAG bind conf inactive | DNA CAG counter 10.7
CC(c1ccccc1)c1nnc(NC(=O)Nc2ccccc2)s1 (configuration not stated)	rCAG RNA binder 43 | rCAG bind conf inactive | DNA CAG counter 17
O=C(NNC(=S)Nc1ccc(Cl)c(Cl)c1)c1cccc([N+](=O)[O-])c1	rCAG RNA binder 78.9, GRIN3A LBD mod 21.5 | rCAG bind conf 78.9 | DNA CAG counter 33.1
CC(C)C(N)c1csc(NC(=O)Nc2cccc(Cl)c2)n1 (configuration not stated)	rCAG RNA binder 44 (no result: GRIN3A LBD mod) | rCAG bind conf 51 | DNA CAG counter 8.4
Cc1ccc(-n2c(SCC(=O)Nc3ccc(S(=O)(=O)Nc4cc(C)nc(C)n4)cc3)nnc2-c2cccs2)cc1	rCAG RNA binder 43.1 (no result: FAS-TE inh, NadD block, GRIN3A LBD mod) | rCAG bind conf 41.6 | DNA CAG counter 11.2
Cc1ccc(C2C(C#N)=C(N)Oc3n[nH]c(-c4ccccc4)c32)o1 (configuration not stated)	rCAG RNA binder 41 | rCAG bind conf 40 | DNA CAG counter 20
COCCCNc1nc2ccccc2nc1NS(=O)(=O)c1cccc(Cl)c1	rCAG RNA binder 38 | rCAG bind conf inactive | DNA CAG counter 6.7
O=[N+]([O-])c1ccc(Cl)c(S(=O)(=O)Nc2ccc(-c3ccc(N4CCOCC4)nn3)cc2)c1	none
O=C(Nc1ccccc1)OCc1cnc(Cl)s1	none
